Several values for one entry are separate records, joined by “and”; a condition that tells them apart may be missing. Equal values may be shown once. This is part of a sample that, as a whole, favours compounds with a hit. Of some 83,000 tested, about 20% had one in any assay.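 Testing used 96-well plates and a 48-hour single-concentration exposure. Example: -40 means 40% of the starting cells died.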 Values without a mark were called inactive. Activity calls are given as the source filed them. The calls were made as follows: active = growth percent below 10; inactive = the rest.
Legend:
Assay in all cases: NCI-60 one-dose screen, 48 h (100 = growth as untreated, 0 = no growth, -100 = all killed)
Settings in all cases: 10 µM unless noted
[1] = test system: SK-MEL-2 melanoma
[2] = test system: EKVX NSCLC
[3] = test system: SN12C renal
[4] = test system: UO-31 renal
[5] = test system: TK-10 renal
[6] = test system: ACHN renal
[7] = test system: CAKI-1 renal
[8] = test system: A498 renal
[9] = test system: CCRF-CEM leukemia
[10] = test system: MOLT-4 leukemia

| Structure (SMILES) | growth [1] | growth [2] | growth [3] | growth [4] | growth [5] | growth [6] | growth [7] | growth [8] | growth [9] | growth [10] |
| --- | --- | --- | --- | --- | --- | --- | --- | --- | --- | --- |
| CCN(CC)CCOc1ccccc1C | 101% | 112% | 98.7% | 95% | 107% | 101% | 102% | 106% | 102% | 103% |
| C=C[C@]1(C)C=C2CC[C@@H]3C(C)(C)C(=O)CC[C@@]3(C)[C@@H]2CC1 | 106% | 101% | 99% | 17.9% | 98.7% | 106% | 84% | 90.6% | 101% | 109% |
| COc1ccc(C(c2cc(OC)c(OC)c(OC)c2)n2ccnc2)cc1O (stereo not given) | 43.5% | 30.2% | 37.6% | 62% | 52.9% | 42.4% | 41.3% | 8.04% (active) | 6.97% (active) | 14% |
| COC(=O)c1c2c(c(C)[n+]([O-])c1C)C(=O)C(NCCN1CCOCC1)=CC2=O | 78.2% | 65.8% | 59% | 82.2% | 111% | 85.5% | 73% | 129% | 80.2% | 88.1% |
| Cc1ccc(-c2nc(C#N)c(S(=O)(=O)N(C)C)o2)cc1 | 91.1% | 106% | 75.2% | 91.7% | 103% | -59.4% (active) | 90% | 77% | -10.9% (active) | -22.8% (active) |
| CC/C=C\C/C=C\C[C@H](O)C/C=C1/C(=O)C=C[C@@H]1C/C=C\CCCC(=O)OC | -16.9% (active) | 24.8% | -29.2% (active) | -83.3% (active) | 5.09% (active) | -75.9% (active) | -1.75% (active) | 21.9% | -11.7% (active) | -10.5% (active) |
| COCCn1cc(-c2nc(-c3cn(CCOC)c4ncccc34)cs2)c2ccccc21 | 59.9% | 27.9% | 107% | 98.6% | 33.3% | 91.6% | 94.6% | 123% | 128% | 122% |
| CC[C@]1(O)CC2CN(CCc3c([nH]c4ccccc34)C(C(=O)OC)(c3cc4c(cc3OC)N(C=O)[C@H]3[C@@](O)(C(=O)OC)[C@H](OC(C)=O)[C@]5(CC)[C@@H]6C[C@@H]6CN6CC[C@]43[C@@H]65)C2)C1 (stereo not given in full) | 11.6% | 43.4% | 30.1% | 31.1% | 50% | 30.9% | 32.1% | -20% (active) | 13.6% | 13.1% |
| C#CCOCC1CN(C)C(=O)O1 (stereo not given) | 116% | 115% | 103% | 97.1% | 110% | 105% | 104% | 107% | 98.9% | 89.6% |
| Cc1c(CC(=O)OCCO)cc(-c2ccc(Cl)cc2)n1-c1ccccc1 | 103% | 95.5% | 92.4% | 75.5% | 115% | 100% | 87.6% | 87.9% | 99% | 91.4% |
| Cc1ccc(C(=O)N(CCCN)[C@@H](c2nc3cc(Cl)ccc3c(=O)n2Cc2ccccc2)C(C)C)cc1 | -43% (active) | -7.16% (active) | -15.6% (active) | 5.01% (active) | -33.5% (active) | -28.3% (active) | 4.04% (active) | -4.18% (active) | 1.72% (active) | -29.3% (active) |
| COc1ccc(C2Nc3nc(SC)nc(N)c3N=C3c4ccccc4CCC32)cc1 (stereo not given) | 107% | 58.5% | 109% | 73.3% | 158% | 103% | 85.6% | 48.8% | 47.8% | 69.7% |
| C/C(=C(\c1ccc(OCCN2CCOCC2)cc1)c1ccc(OC(=O)C2CCCCC2)cc1)c1ccc(Cl)cc1 | 92.6% | 94.1% | 94.7% | 81.8% | 96.4% | 104% | 77.9% | 92.6% | -24.6% (active) | 91.1% |
| CCCCCCCC/C=C\CCCCCCCCOc1ccccc1CC(=O)NCC[N+]1(C)CCOCC1 | 90.3% | 92.1% | 60.5% | 96.2% | 8.83% (active) | 85.5% | 71.6% | 95.2% | 67.5% | 83.7% |
| O=C1CCCCN1CCCCC#Cc1cccc(C#Cc2cccnc2)c1 | 96.4% | 93.9% | 90.3% | 59.1% | 229% | 101% | 84.4% | 84.3% | -23% (active) | -49.9% (active) |
| Cc1cc(N2CCCCC2)nc(NCc2cc(Nc3ccnc4cc(Cl)ccc34)ccc2F)n1 | -42.7% (active) | 38.6% | -71% (active) | -46.9% (active) | -21.5% (active) | -82% (active) | 19.1% | -17.3% (active) | -19.2% (active) | -24.8% (active) |
| COc1ccc(-c2csc(NC(=O)CN3CCN(CCO)CC3)n2)cc1NS(=O)(=O)c1cccc2c(N(C)C)cccc12 | 86.9% | 80.9% | 89.1% | 61.4% | 109% | 87% | 75.6% | 102% | 54.8% | 65.4% |
| O=C(c1ccc(Nc2nccc(NCCCNc3ccnc4cc(Cl)ccc34)n2)cc1)N1CCCCC1 | 64.5% | 57% | 34.3% | 82.3% | 73.2% | 79.9% | 89.9% | 69.1% | 37.1% | 25.3% |
| Cc1ccc(S(=O)(=O)OC[C@@]2(C)CC[C@]3(C)CC[C@]4(C)C(=C3C2)C=C[C@@H]2[C@@]3(C)CCCNC(C)(C)[C@@H]3CC[C@]24C)cc1 | 9.43% (active) | 88.9% | 7.76% (active) | 71.6% | 68.6% | -46.6% (active) | 1.61% (active) | 104% | 0.849% (active) | -24.8% (active) |
| COc1cc(CNC(=O)CCCC/C=C/C(C)C)ccc1O | 93.3% and 108% | 103% and 97.3% | 92.4% and 91.9% | 57.7% and 59% | 200% and 103% | 99.7% | 92.1% and 82.2% | 112% and 113% | 55.8% and 58.3% | 84.2% and 73.4% |
| CCCO/N=C/c1ccccn1 | 116% and 94.7% | 108% and 96.8% | 94.1% and 108% | 89.5% and 93% | 112% and 89.3% | 104% and 100% | 109% | 101% and 117% | 80.9% and 105% | 124% and 102% |
| CC(=O)N1N=C(c2ccc(F)cc2)CC1c1sc(N(C)Cc2ccccc2)nc1Cl (stereo not given) | 96.1% | 87.4% | 106% | 74.6% | 112% | 102% | 83.9% | 104% | 96.4% | 99.7% |
| COc1ccc(/C=C2\COc3ccc(O)c(O)c3C2=O)c(OC)c1OC | 70.3% | 65.7% | 0.808% (active) | -5.7% (active) | 45.1% | 12.5% | 39% | 109% | 3.07% (active) | 1.41% (active) |

Reference: PubChem BioAssay (NCI)
